CHT inh: inhibitors of human choline transporter CHT; Q9GZV3; CHT-expressing cells, membrane potential dye, choline response; active compounds read low; B-score at 10 µM; 0.86% of 310,000 active;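 active = B-score over 3 SD under the library average, and starting fluorescence ratio not unusually high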;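 also: choline stimulus applied at its EC90 after an EC20 pre-addition; B-score computed on integrated fluorescence ratio after choline addition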
PKA-R2B act: PKA-R2B complex activation; PKA-R2B holoenzyme dissociation, Cy5-IP20 fluorescence polarization; R2B truncated from residue 108, S112A mutant; 0% DMSO only, 100% 113 µM cGMP; activation, % at 11.4 µM; 0.079% of 340,000 active;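 active = activation above a cutoff set at the mean over all compounds plus 3 SD, cut at about 18% in these data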;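 also: higher means more holoenzyme dissociation and a rise in polarization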
Target sequence (P31323 whole entry, looked up, other chains not shown, the tested form may be a part): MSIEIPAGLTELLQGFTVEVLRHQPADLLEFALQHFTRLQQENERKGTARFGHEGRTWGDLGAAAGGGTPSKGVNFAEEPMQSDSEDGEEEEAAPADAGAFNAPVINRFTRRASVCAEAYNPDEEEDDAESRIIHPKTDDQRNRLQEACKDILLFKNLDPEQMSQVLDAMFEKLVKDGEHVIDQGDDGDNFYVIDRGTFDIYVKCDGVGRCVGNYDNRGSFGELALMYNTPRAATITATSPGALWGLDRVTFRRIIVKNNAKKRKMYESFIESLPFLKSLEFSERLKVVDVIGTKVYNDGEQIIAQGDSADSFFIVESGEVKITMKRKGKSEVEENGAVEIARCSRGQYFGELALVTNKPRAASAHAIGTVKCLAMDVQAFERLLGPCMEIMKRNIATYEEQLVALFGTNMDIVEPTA
CHT PAM: human CHT allosteric activation; CHT-expressing cells, membrane potential dye, choline EC20; active compounds read high; LV-AA mutant CHT in HEK293 cells; B-score at 10 µM; AID 488977; 0.49% of 310,000 active; Q9GZV3;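 active = initial fluorescence not abnormally high and integrated response B-score, plate-corrected, over 3 SD above library mean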
ANO1 block: inhibitors of mouse TMEM16A calcium-activated chloride channel. Q8BHY3. HEK293 TMEM16A/YFP iodide influx fluorescence, ionomycin. normalized B-score (activity score, 25-100; higher = stronger inhibition) at 10 µM. 1.2% of 310,000 active;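 active = ratio plate-corrected score three or more library SD toward inhibition, starting fluorescence score within five deviations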;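 also: score derived from kinetic fluorescence span divided by baseline fluorescence per well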
PKA-R1A activ: PKA-R1A complex activation | P00514+P68181 | PKA-R1A dissociation, Cy5-IP20 fluorescence polarization; scaled: DMSO 0%, 113 µM cGMP 100% | activation, % at 11.4 µM | 0.083% of 340,000 active;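 active = percent activation above the mean of all tested compounds plus 3 SD, cut at about 19% in these data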;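 also: higher means more PKAc released from R1A so a rise in polarization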
ANO1 activ: mouse TMEM16A channel activation, primary screen; Q8BHY3; HEK293 TMEM16A/YFP-H148Q/I152L, iodide quench fluorescence; active compounds read low; B-score at 10 µM; 0.3% of 340,000 active; AID 623877;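 active = fluorescence-ratio B-score plate-corrected deviation score at least 3 library SD below zero, with starting fluorescence score within 5 deviations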;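 also: channel opened by trigger with iodide after compound preincubation; score built on the fluorescence ratio of max minus min over baseline; more negative score means more quench and so TMEM16A activation or potentiation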
TMEM16A reconf: re-confirmation of mouse TMEM16A chloride channel inhibitors | shares compounds with ANO1 block | HEK293 TMEM16A/YFP-H148Q, iodide quench fluorescence; ionomycin added to raise cell calcium | inhibition, % at 10 µM | 39% of 2,300 active | AID 652189;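 active = mean duplicate percent inhibition, scaled so buffer wells are 0 and the reference blocker 100, over three buffer SD above buffer mean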
HEK293 Ca mobil: counter-screen for TMEM16A inhibitors: effect on calcium mobilization | calcium response (% of ionomycin), % at 10 µM | shares compounds with ANO1 block | 2% of 2,300 active | TMEM16A/YFP HEK293, Fluo4 calcium mobilization;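 active = duplicate-averaged calcium signal over 20% of the ionomycin maximum, relative to buffer baseline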;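 also: each well's signal is peak minus trough fluorescence divided by its pre-addition baseline; 0% = buffer wells and 100% = ionomycin wells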
Parental YFP cnt: acts in parental YFP-HEK293 cells lacking TMEM16A, counter-screen; shares compounds with ANO1 block; iodide YFP quench, ionomycin; YFP ratio F(max-min)/F0 at 10 µM; 2,300 tested, under 10 active; AID 652233;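 active = yellow fluorescent protein signal ratio exceeding the buffer control mean by over 5 SD of those controls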;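 also: ratio is mean of duplicate wells from kinetic YFP trace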
ClC-1 inh: blocks the rat ClC-1 voltage-dependent chloride channel; shares compounds with ANO1 block; CHO ClC-1-YFP, iodide influx fluorescence quench; iodide control reads 0, buffer control 100; ratio percent, % at 10 µM; 2,300 tested, under 10 active; AID 652236;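 active = duplicate-mean ratio percent above the mean of iodide-only control wells, which defines zero, plus 5 of their SD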;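 also: higher percent means stronger block of ClC-1 iodide influx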
An asterisk follows results filed as active; i = inactive; nt = not tested or not shown. Rows were chosen to be rich in hits. Some 2.5% of all compounds tested hit in one or more screens of this group.

SMILES	CHT inh	PKA-R2B act	CHT PAM	ANO1 block	PKA-R1A activ	ANO1 activ	TMEM16A reconf	HEK293 Ca mobil	Parental YFP cnt	ClC-1 inh
CCOc1ccc(N(CC)S(=O)(=O)c2ccc3c(c2)n(C)c(=O)c(=O)n3C)cc1	i	5	i	100*	-2	i	i	i	-1.2	-6
COc1ccc(CCNc2oc(COc3ccc(Br)cc3)nc2C#N)cc1OC	i	1	i	100*	3	i	i	i	-0.96	-18
CCN(c1cccc(C(F)(F)F)c1)S(=O)(=O)c1ccc2c(c1)CCN2C(=O)C1CC1	i	-3	i	100*	-10	i	i	i	-1.2	-17
Cc1ccc(CNC(=O)CS(=O)Cc2nc(-c3ccccc3F)oc2C)cc1 (configuration not stated)	i	-4	i	i	3	i	nt	nt	nt	nt
Cc1ccccc1-c1cc(C(=O)n2cccn2)c2cc(Cl)ccc2n1	i	-9	i	25*	13	i	i	i	-0.99	-10
Cc1cc(N2CCC(C)CC2)nc(NCc2ccccc2)n1	i	-5	i	100*	-11	i	i	i	-1.3	-20
CCOc1ccc(/C(O)=C2/C(=O)C(=O)N(CC3CCCO3)C2c2cccs2)cc1 (configuration not stated)	i	-11	i	i	-1	i	nt	nt	nt	nt
N#C/C(=C\c1ccc(O)c(O)c1)S(=O)(=O)c1ccccc1	i	2	i	i	13	i	41%*	i	-0.81	4
Cc1cc(C)c[n+](CC(=O)c2cc3ccccc3oc2=O)c1	i	-9	i	i	-15	i	nt	nt	nt	nt
CC(C)(C)c1ccc(NC(=O)CN2C(=O)NC(C)(C3CC3)C2=O)cc1 (configuration not stated)	nt	8	nt	nt	-1	i	nt	nt	nt	nt
O=C(c1ccco1)N1CCCC(c2nc(-c3ccc(S(=O)(=O)NCc4ccccc4)cc3)no2)C1 (configuration not stated)	i	-3	i	25*	2	i	44%*	i	-1	-16
Brc1ccc(-c2nnc(Cc3ccccc3)o2)cc1	i	nt	i	i	nt	i	nt	nt	nt	nt
Cc1cc(C)nc(N2CCN(c3ncnc4c3cnn4Cc3ccc(Cl)cc3Cl)CC2)n1	i	nt	i	100*	nt	nt	28%*	i	-1	-20
O=C(Nn1nnnc1Nc1ccccc1)C12CC3CC(CC(C3)C1)C2	i	6	i	25*	0	i	i	i	-0.8	-6
O=C(NCc1cccnc1)C1CCN(S(=O)(=O)c2cccc(C(F)(F)F)c2)CC1	nt	-10	nt	nt	-8	i	nt	nt	nt	nt
Cc1ccc(Cl)cc1NC(=O)CC(O)(C(F)(F)F)C(F)(F)F	i	-7	i	100*	-13	i	42%*	i	-0.95	-18
C=CCNC(=O)c1oc2ccc(S(=O)(=O)N(CC)CC)cc2c1C	i	-6	i	25*	-4	i	i	i	-1	-6
O=c1c(Cl)c(NCc2ccc(F)cc2)cnn1C12CC3CC(CC(C3)C1)C2	i	-6	i	i	-6	i	nt	nt	nt	nt
CC(C)C(c1nnnn1C1CCCCC1)N1CCN(c2ncccn2)CC1 (configuration not stated)	i	-10	i	100*	0	i	i	i	-1.2	-14
Cc1ccccc1-c1cc(-c2ccccc2O)n[nH]1	i	-6	i	25*	-5	i	i	i	-1.2	-14
CC(=Nc1cccc(C)c1)c1sc2ccccc2c1O	i	-14	i	i	-18	i	i	i	-0.93	-10
O=C(Cn1nc(-c2ccc(Cl)cc2)c2ccccc2c1=O)NN1CCOCC1	i	nt	i	i	nt	i	nt	nt	nt	nt
CCOC(=O)Oc1c(OC)cc(C(=O)O[C@@H]2C[C@@H]3CN4CCc5c([nH]c6cc(OC)ccc56)[C@H]4C[C@@H]3[C@H](C(=O)OC)[C@H]2OC)cc1OC	i	3	i	i	-3	i	nt	nt	nt	nt
CC(C)COc1ccc(C(=O)N2C(=O)c3ccc(N)cc3C2=O)cc1	i	5	i	i	-6	i	nt	nt	nt	nt
O=C(NCc1ccc(Cl)cc1)c1cc(S(=O)(=O)N2CCCCC2)c[nH]1	i	-6	i	i	8	i	nt	nt	nt	nt
SMILES	CHT inh	PKA-R2B act	CHT PAM	ANO1 block	PKA-R1A activ	ANO1 activ	TMEM16A reconf	HEK293 Ca mobil	Parental YFP cnt	ClC-1 inh
CCn1ccnc1CN(C)Cc1nc(-c2ccc(C(=O)OC)cc2)no1	i	-12	i	i	-7	i	nt	nt	nt	nt
CC1CCN(CCc2nc3cc(NS(=O)(=O)c4ccc(F)cc4)ccc3n2C)CC1	i	0	i	i	1	i	nt	nt	nt	nt
Cc1cccc(N=Cc2c(O)cc(C)oc2=O)c1	i	-7	i	i	7	i	nt	nt	nt	nt
CC(Oc1ccc(C(=O)c2ccccc2)cc1)C(=O)Nc1ccc(S(N)(=O)=O)cc1 (configuration not stated)	i	-12	i	100*	-14	i	54%*	i	-0.7	-6
O=S(=O)(c1ccc2c(c1)OCCO2)N1CCC(O)(c2ccc(Cl)cc2)CC1	i	-3	i	100*	-8	i	i	i	-1.1	0
N#Cc1nc(-c2ccc(F)cc2)oc1NCCN1CCOCC1	i	-10	i	i	-6	i	nt	nt	nt	nt
CC(=O)c1ccc(N2CCN(C(=S)Nc3ccccc3)CC2)cc1	i	3	i	100*	-3	i	i	i	-0.99	-6
O=C(C[n+]1cc(-c2ccc(Cl)cc2)n2c1CCCCC2)c1ccccc1	i	-11	i	i	-2	i	nt	nt	nt	nt
Nc1cc(S(=O)(=O)Nc2ccc(Cl)cc2)ccc1N1CCOCC1	i	-3	i	25*	0	i	i	i	-1.1	-22

Screening results deposited in PubChem BioAssay by several laboratories.
